{
  "source": "PubChem BioAssay AID493168",
  "about": "(National Center for Advancing Translational Sciences (NCATS), 2011)",
  "note": "Results filed as inconclusive are left out. Entries that show only a call come without a potency. Active and inactive are the calls of the source. Calls follow the shape of the dose curve; as a rule, active = well fitted inhibition curve with a large enough effect; inconclusive = small, poorly fitted or top-dose-only effect, or effect the other way; inactive = flat fitted curve, though single readings scatter. Potency is read from the fitted curve at half-maximal effect.",
  "data": [
    {"target": "Ubiquitin carboxyl-terminal hydrolase 2 (Homo sapiens) (UniProt O75604)", "sequence (O75604 whole entry, looked up)": "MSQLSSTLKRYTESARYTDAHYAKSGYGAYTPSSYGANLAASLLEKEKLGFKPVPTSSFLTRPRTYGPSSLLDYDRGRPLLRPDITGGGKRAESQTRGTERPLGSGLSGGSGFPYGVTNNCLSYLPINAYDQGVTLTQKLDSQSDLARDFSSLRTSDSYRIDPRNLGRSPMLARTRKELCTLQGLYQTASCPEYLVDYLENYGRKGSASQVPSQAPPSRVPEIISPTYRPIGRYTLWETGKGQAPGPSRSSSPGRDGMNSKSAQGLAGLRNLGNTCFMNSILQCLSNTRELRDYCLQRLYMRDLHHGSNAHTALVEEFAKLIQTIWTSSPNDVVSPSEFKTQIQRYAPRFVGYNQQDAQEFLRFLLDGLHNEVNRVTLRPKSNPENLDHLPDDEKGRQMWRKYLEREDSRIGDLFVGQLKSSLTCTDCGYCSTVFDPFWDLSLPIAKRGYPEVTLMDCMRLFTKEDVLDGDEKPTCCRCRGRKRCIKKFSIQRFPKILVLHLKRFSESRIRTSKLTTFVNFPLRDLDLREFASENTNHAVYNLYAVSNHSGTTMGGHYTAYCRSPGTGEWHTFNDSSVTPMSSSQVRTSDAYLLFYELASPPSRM", "test": "Confirmation Assay for Inhibitors of Ubiquitin-specific Protease USP2a Using CHOP2 as the Reporter; also: nearly all actives have a fitted effect of over 55% in size", "details": "USP2 core, Ub-CHOP2 coupled reporter fluorescence; series mostly up to 38.3 µM", "outline": "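Ub-CHOP2 cleavage coupled to reporter activation was read by fluorescence after 60 min at RT, with 25 nM final Ub-CHOP2 and substrate. Enzyme (10 nM final USP2 core) first sat 30 min with compound; data were normalized to NEM and fitted to concentration-response curves.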", "values": [
      {"smiles": "CC(C)(C)[C@H]1COC(=O)[C@@H](Cc2ccc(F)cc2)C/C=C\\C[C@@H](CC(=O)N[C@H](CO)Cc2ccccc2)C(=O)N1", "Potency": "inactive"},
      {"smiles": "COC(=O)C1Sc2[nH]c(=O)sc2C(c2ccc(Cl)cc2)C1C(=O)OC", "note": "(stereo not drawn)", "Potency": "inactive"},
      {"smiles": "Cc1cc(C)c(NC(=O)C[N+](C)(C)CC(O)COc2cccc3ccccc23)c(C)c1", "note": "(stereo not drawn)", "Potency": "inactive"},
      {"smiles": "Cc1c(C(=O)NCc2c(F)cc(F)cc2F)oc2ccc(S(=O)(=O)N3CCOCC3)cc12", "Potency": "inactive"},
      {"smiles": "Cn1c2ccccc2c2nnc(SC3CCOC3=O)nc21", "note": "(stereo not drawn)", "Potency": "inactive"},
      {"smiles": "COc1ccc(CCNC(=O)COC(=O)CNS(=O)(=O)c2ccc(SC)c([N+](=O)[O-])c2)cc1", "Potency": "inactive"},
      {"smiles": "COc1ccc(-c2csc(N3CCN(C(=O)c4ccco4)CC3)n2)cc1", "Potency": "inactive"},
      {"smiles": "CSc1cccc(NC(=O)c2ccccc2N(C)S(C)(=O)=O)c1", "Potency": "inactive"},
      {"smiles": "Cc1cccc2c1N(CCCOc1ccc(C(C)(C)C)cc1)C(=O)C2=O", "Potency": "inactive"},
      {"smiles": "CCOC(=O)CN1C(=O)S/C(=C/c2ccc(O)c([N+](=O)[O-])c2)C1=O", "Potency": "inactive"},
      {"smiles": "N#CC(c1ccccc1)c1ccc(C(=O)c2ccc(F)cc2)cc1", "note": "(stereo not drawn)", "Potency": "inactive"},
      {"smiles": "CCCCCCCCCC[N+](C)(C)CC/C=C1/c2ccccc2Sc2ccc(Cl)cc21", "Potency": "13.1 µM (active)"},
      {"smiles": "Cc1ccc(C(=O)N(C)CC(=O)Nc2cccc(C)c2C)o1", "Potency": "inactive"},
      {"smiles": "Cc1cnc(N)c2c(=O)oc3ccccc3c12", "Potency": "inactive"},
      {"smiles": "CCC(CO)Nc1nc(CN2CCCCC2)nc2scc(-c3ccccc3)c12", "note": "(stereo not drawn)", "Potency": "inactive"},
      {"smiles": "CC(C)CC(=O)NC(=S)Nc1nc(-c2ccc(Cl)cc2)cs1", "Potency": "inactive"},
      {"smiles": "Cc1ccccc1OCc1nc2ccccc2c(=O)n1N", "Potency": "inactive"},
      {"smiles": "CCOC(=O)C(=O)Nc1nc(-c2ccc3c(c2)CCN3C(=O)C2CC2)c(C)s1", "Potency": "inactive"},
      {"smiles": "CC(C)C(C(=O)O)N1C(=O)/C(=C/C=C/c2ccco2)SC1=S", "note": "(stereo not drawn)", "Potency": "6.56 µM (active)"},
      {"smiles": "CCCn1c(N2CCN(Cc3cccc(C)c3)CC2)nc2c1c(=O)[nH]c(=O)n2C", "Potency": "inactive"},
      {"smiles": "CC(C)C(=O)N=c1sc2cc(F)cc(F)c2n1C", "Potency": "inactive"},
      {"smiles": "O=C(Nc1cccc(Cl)c1)Nc1nnc(CC2=CCCCC2)s1", "Potency": "inactive"},
      {"smiles": "Nc1c(C(=O)NCC2CCCO2)sc2nc3c(c(-c4ccco4)c12)CC/C3=C\\c1ccco1", "note": "(stereo not drawn)", "Potency": "4.14 µM (active)"}
    ]}
  ]
}
